Experimental data published in PubChem BioAssay (NCI).
The panel holds about 83,000 compounds, 20% with a hit somewhere; the sample as a whole holds those more often.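 Activity criterion: percent growth below 10, measured after cells in 96-well plates were exposed to a single compound concentration for 48 hours.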 Values without a mark were called inactive. The source made the active and inactive calls.

How the values were obtained:
Assay in all cases: NCI-60 one-dose screen, 48 h (100 = growth as untreated, 0 = no growth, -100 = all killed)
Conditions in all cases: 10 µM unless noted
[1] = tested on: NCI-H23 lung
[2] = tested on: NCI-H226 lung
[3] = tested on: NCI-H322M lung
[4] = tested on: HOP-62 NSCLC
[5] = tested on: NCI-H460 lung
[6] = tested on: HOP-92 NSCLC
[7] = tested on: NCI-H522 lung
[8] = tested on: A549/ATCC NSCLC
[9] = tested on: 786-0 renal
[10] = tested on: COLO 205 colon
[11] = tested on: DU-145 prostate
[12] = tested on: K-562 leukemia
[13] = tested on: MALME-3M melanoma
[14] = tested on: RXF 393 renal
[15] = tested on: SF-268 CNS
[16] = tested on: SF-295 CNS
[17] = tested on: SF-539 CNS
[18] = tested on: UACC-257 melanoma
[19] = tested on: M14 melanoma
[20] = tested on: MDA-MB-231 breast

Q: Which results are given for CN1CCN(Cc2ccc(NC(=O)c3ccc(C(C)(C)C)c(C#Cc4cnc5cccnn45)c3)cc2C(F)(F)F)CC1?
A: growth [1]: -65.1% (active); growth [2]: 48.5%; growth [3]: -29.6% (active); growth [4]: -73.1% (active); growth [5]: -52.7% (active); growth [6]: 23.9%; growth [7]: -73.5% (active); growth [8]: -76.8% (active); growth [9]: -85.4% (active); growth [10]: -70.1% (active); growth [11]: -76.7% (active); growth [12]: -53% (active); growth [13]: -53.7% (active); growth [14]: -78.7% (active); growth [15]: -74.7% (active); growth [16]: -59.9% (active); growth [17]: -76.3% (active); growth [18]: -37.7% (active); growth [19]: -69.2% (active)

Q: C=C(C)[C@@H]1CC[C@]2(N=C=O)CC[C@]3(C)[C@H](CC[C@@H]4[C@@]5(C)Cc6c([nH]c7ccccc67)C(C)(C)[C@@H]5CC[C@]43C)[C@@H]12 was tested. Which growth [1] did it give?
A: 98%

Q: And the growth [2]?
A: 90.5%

Q: And the growth [3]?
A: 88.4%

Q: What about the growth [4] of the same compound?
A: 89%

Q: And the growth [5]?
A: 39.5%

Q: And the growth [6]?
A: 66.2%

Q: And the growth [7]?
A: 53.4%

Q: What about the growth [8] of the same compound?
A: 73.5%

Q: What about the growth [9] of the same compound?
A: 66.7%

Q: What about the growth [10] of the same compound?
A: 65.6%

Q: And the growth [11]?
A: 63.2%

Q: What about the growth [12] of the same compound?
A: 3.74% (active)

Q: What about the growth [13] of the same compound?
A: 101%

Q: What about the growth [20] of the same compound?
A: 68.4%

Q: What about the growth [14] of the same compound?
A: 81.6%

Q: What about the growth [15] of the same compound?
A: 80.7%

Q: And the growth [16]?
A: 111%

Q: And the growth [17]?
A: 89.3%

Q: And the growth [18]?
A: 109%

Q: What about the growth [19] of the same compound?
A: 70.5%

Q: Which results are given for CSc1ccc2c(c1)c(CCN)c(C)n2Cc1ccc(Cl)c(Cl)c1?
A: growth [1]: -89.7% (active); growth [2]: -59.8% (active); growth [3]: -83% (active); growth [4]: -78.2% (active); growth [5]: -70.6% (active); growth [6]: -91.6% (active); growth [7]: -76.5% (active); growth [8]: -77.9% (active); growth [9]: -76.1% (active); growth [10]: -75.8% (active); growth [11]: -89.4% (active); growth [12]: -66.1% (active); growth [13]: -75.4% (active); growth [14]: -82.5% (active); growth [15]: -71.1% (active); growth [16]: -90.9% (active); growth [17]: -82.8% (active); growth [18]: -73.3% (active); growth [19]: -85% (active)

Q: Which results are given for COc1cccc(Cc2cc(-c3ccccc3)nn(CC(=O)c3ccccc3)c2=O)c1?
A: growth [1]: 74.2%; growth [2]: 60.7%; growth [3]: 94.1%; growth [4]: 60.4%; growth [5]: 37.8%; growth [6]: 46.9%; growth [7]: 72.4%; growth [8]: 79.5%; growth [9]: 55.8%; growth [10]: 84.9%; growth [11]: 63.3%; growth [12]: 22.5%; growth [13]: 97.1%; growth [14]: 60.1%; growth [15]: 54%; growth [16]: 68.1%; growth [17]: 49.9%; growth [18]: 95%; growth [19]: 60.3%

Q: With COc1cccc(/C=C2\C=C(c3ccccc3)N(Cc3ccccc3)C2=O)c1 as the compound, how does the growth [1] read?
A: 71.1%

Q: What about the growth [2] of the same compound?
A: 73%

Q: What about the growth [3] of the same compound?
A: 51%

Q: What about the growth [4] of the same compound?
A: 69.4%

Q: What about the growth [5] of the same compound?
A: 72.3%

Q: And the growth [6]?
A: 18.1%

Q: And the growth [7]?
A: 56.4%

Q: And the growth [8]?
A: 47.9%

Q: What about the growth [9] of the same compound?
A: 57.3%

Q: And the growth [10]?
A: 74.3%

Q: And the growth [11]?
A: 93.9%

Q: And the growth [12]?
A: 36.1%

Q: And the growth [13]?
A: 98.2%

Q: What about the growth [14] of the same compound?
A: 39.8%

Q: What about the growth [15] of the same compound?
A: 56.2%

Q: And the growth [16]?
A: 44.6%

Q: And the growth [17]?
A: 53.3%

Q: What about the growth [18] of the same compound?
A: 83.3%

Q: What about the growth [19] of the same compound?
A: 5.88% (active)

Q: CN(C)CCN1CCN(c2ncccc2C2Nc3ccccc3-n3cccc32)CC1 (stereo not given) was tested. Which growth [1] did it give?
A: 96.2%

Q: And the growth [2]?
A: 102%

Q: And the growth [3]?
A: 102%

Q: And the growth [4]?
A: 109%

Q: What about the growth [5] of the same compound?
A: 106%

Q: And the growth [6]?
A: 84.9%

Q: What about the growth [7] of the same compound?
A: 104%

Q: And the growth [8]?
A: 103%

Q: And the growth [9]?
A: 91.8%

Q: What about the growth [10] of the same compound?
A: -48.6% (active)

Q: What about the growth [11] of the same compound?
A: 110%

Q: What about the growth [12] of the same compound?
A: 89.4%

Q: And the growth [13]?
A: 106%

Q: And the growth [20]?
A: 93.6%

Q: And the growth [14]?
A: 101%

Q: And the growth [15]?
A: 92.3%

Q: And the growth [16]?
A: 103%

Q: And the growth [17]?
A: 101%

Q: What about the growth [18] of the same compound?
A: 101%

Q: And the growth [19]?
A: 106%

Q: What does the source list for O=C(Nc1ccc(Br)cc1F)c1cc(Br)ccc1O?
A: growth [1]: 0.13% (active); growth [2]: -1.23% (active); growth [3]: -4.81% (active); growth [4]: 13%; growth [5]: 3.37% (active); growth [6]: -14.6% (active); growth [7]: -7.77% (active); growth [8]: 8.21% (active); growth [9]: 7.72% (active); growth [10]: 85.6%; growth [11]: 20.9%; growth [12]: 10.3%; growth [13]: -26.4% (active); growth [20]: -38.1% (active); growth [14]: -8.01% (active); growth [15]: 14.5%; growth [16]: -59.7% (active); growth [17]: 9.41% (active); growth [18]: -17.2% (active); growth [19]: 8.04% (active)

Q: CN1C(=O)CNC(=O)[C@H](NC(=O)c2nc3ccccc3cc2O)CSSC[C@H]1C(=O)NCCc1nc2ccccc2cc1O was tested. Which growth [1] did it give?
A: 64.1%

Q: What about the growth [2] of the same compound?
A: 83.8%

Q: What about the growth [3] of the same compound?
A: 62.9%

Q: What about the growth [4] of the same compound?
A: 82.1%

Q: And the growth [5]?
A: 8.06% (active)

Q: And the growth [6]?
A: 128%

Q: And the growth [7]?
A: 42.9%

Q: What about the growth [8] of the same compound?
A: 38.8%

Q: And the growth [9]?
A: 112%

Q: And the growth [10]?
A: 1.34% (active)

Q: What about the growth [11] of the same compound?
A: 38.6%

Q: What about the growth [12] of the same compound?
A: 5.35% (active)

Q: What about the growth [13] of the same compound?
A: 110%

Q: What about the growth [14] of the same compound?
A: 100%

Q: And the growth [15]?
A: 46.4%

Q: And the growth [16]?
A: 68.3%

Q: What about the growth [17] of the same compound?
A: 94.2%

Q: And the growth [18]?
A: 79.2%

Q: And the growth [19]?
A: 6.87% (active)
